SARS PLpro yeast: inhibitors of SARS-CoV papain-like protease in yeast; S. cerevisiae expressing SARS-CoV PLpro, growth rescue; 330,000 tested, 0.19% active; Potency, µM (doses to about 32.9 µM), most hits filed as activators; calls by dose curve; further: nearly all actives have a fitted effect of over 55% in size
Tb PYK inh: T. brucei pyruvate kinase inhibition. Q57TT1. TbPYK enzyme, Kinase-Glo Plus ATP luminescence, 45 min. Potency, µM (titrated, usually from 76.8 µM), hits mostly inhibitors. 410,000 tested, 0.12% active; further: nearly all actives have a fitted effect of over 50% in size
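Enzyme and substrate buffer are dispensed first and compound is pin-transferred. ADP at 130 uM final then starts the reaction, which runs 45 min at room temperature. Detection reagent is added for 10 min before luminescence is imaged.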
AMA1-RON2 inh: inhibitors of Plasmodium falciparum AMA1-RON2 interaction. AlphaScreen AMA1-biotinylated RON2 peptide binding. Potency, µM (titrated, usually from 58.2 µM), most hits filed as inhibitors. 360,000 tested, 0.2% active. AID 720542; further: nearly all actives have a fitted effect of over 45% in size
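AMA1 (3D7) with his tag at 25 nM final met compounds first, then biotinylated RON2 peptide at 25 nM; detection used donor plus acceptor beads, 10 µg/mL apiece, read by AlphaScreen after 30 min at room temperature.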
RE007 growth inh: less growth of the S. pombe RE007 Vpr strain; S. pombe RE007 Vpr strain, BacTiter-Glo ATP luminescence, 24 h; Potency, µM (top dose mostly 92.2 µM), most hits filed as inhibitors; 360,000 tested, 0.21% active; AID 651644; active means well fitted falling curve with a large enough effect; inconclusive means small, poorly fitted or top-dose-only effect; inactive means no such curve, though single readings can be large or run the other way; further: nearly all actives have a fitted effect of over 50% in size
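Fission yeast strain RE007, carrying one chromosomally integrated HIV-1 vpr copy, was seeded at OD 0.01 in PMG+AL medium with 23 nL pinned compound. After 24 h at 30 °C and 99% humidity, viability was read by BacTiter-Glo luminescence.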
LmPK inhibitor: LmPK (Leishmania mexicana) enzyme inhibition | Q27686 | purified LmPK, Kinase-Glo ATP luminescence, 1 h | Potency, µM (doses to about 57.5 µM), actives largely listed as inhibitors | 290,000 tested, 0.37% active
Target sequence (Q27686 whole entry, looked up): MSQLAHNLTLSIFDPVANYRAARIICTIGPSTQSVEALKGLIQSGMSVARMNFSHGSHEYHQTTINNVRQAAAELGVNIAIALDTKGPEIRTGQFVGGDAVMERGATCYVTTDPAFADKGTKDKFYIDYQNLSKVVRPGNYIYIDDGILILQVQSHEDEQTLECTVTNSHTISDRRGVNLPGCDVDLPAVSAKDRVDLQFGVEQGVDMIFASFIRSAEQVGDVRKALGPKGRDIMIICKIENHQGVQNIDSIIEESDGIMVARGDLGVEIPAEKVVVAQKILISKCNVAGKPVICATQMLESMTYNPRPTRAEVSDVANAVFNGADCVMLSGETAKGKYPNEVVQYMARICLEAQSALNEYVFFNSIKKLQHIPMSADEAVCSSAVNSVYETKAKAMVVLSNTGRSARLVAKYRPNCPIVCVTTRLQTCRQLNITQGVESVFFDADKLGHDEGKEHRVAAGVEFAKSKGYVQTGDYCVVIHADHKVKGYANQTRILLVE
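Pyruvate kinase activity monitored as ATP production (luciferase luminescence). Conditions: 0.1 nM enzyme, 0.5 mM PEP, 0.1 mM ADP, 1 h, RT; normalized against uninhibited and no-enzyme wells.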
Hits are given with their value; – = inactive; ? = inconclusive; · = no result shown; ! = not active in a repeat; [ ] = remark or other dose. An excerpt weighted towards active compounds, which were near 0.81% of everything screened. Unless noted, the call rests on the fitted dose curve; in most records, active means well fitted curve in the direction sought with a large enough effect; inconclusive means small, poorly fitted or top-dose-only effect, or another doubt; inactive means no such curve, though single readings can be large; an effect the other way counts as inactive or inconclusive.

SMILES | SARS PLpro yeast | Tb PYK inh | AMA1-RON2 inh | RE007 growth inh | LmPK inhibitor
CCc1cc2cc(C)cc(C)c2[nH]c1=S | – | 11µM | – | – | ?
COCCOCC(O)CN1CCN(c2ccccc2)CC1 (configuration not stated) | – | – | – | – | –
COc1ccc(NC(=O)c2oc3ccc(S(=O)(=O)N4CCCCC4)cc3c2C)cc1Cl | · | – | · | · | ·
CCO[C@@H](Cc1ccc(OCCc2ccc(OS(C)(=O)=O)cc2)cc1)C(=O)O | · | – | · | · | ·
CCN(CCO)C1CC(=O)N(c2ccccc2C)C1=O (configuration not stated) | – | – | – | 22µM | –
CCN(CC)c1ccc2nc3ccc(N)cc3[n+](-c3ccccc3)c2c1 | – | ? | 20µM | 22µM | ·
CCOC(=O)c1ccc(S(=O)(=O)NCC(c2ccc(N(C)C)cc2)c2c[nH]c3ccccc23)cc1 (configuration not stated) | – | – | 14µM | – | –
O=C(NCc1ccc(Cl)cc1)c1noc2c1CCCC2 | – | – | – | ? | –
Cc1ccc(C(=O)N2CCC(c3c[nH]c4ccccc34)(c3c[nH]c4ccccc34)CC2)cc1 | · | – | · | · | ·
C=CCSc1nnc2c(n1)OC=Nc1ccccc1-2 | – | – | – | ? | 25µM
Cn1ccc2c(N3CCCCCCC3)cc3c(c21)C1CCC3O1 (configuration not stated) | · | – | 25µM | – | ·
CN(C)Cc1c(O)ccc2c3c(c(=O)oc12)CCCCC3 | – | – | – | – | –
CC(C)OC(=O)c1cc2c(OC[C@@H](O)CNC(C)(C)C)cccc2[nH]1 | · | – | · | · | ·
Cc1ccc(/C=C/C(=O)N2CCN(S(=O)(=O)c3ccc(C)c(C)c3)CC2)o1 | – | 14.1µM | – | – | –
Cc1cc2c(=Cc3ccc(N(C)C)cc3)c3ccccc3n2[n+]1C | · | – | ? | – | ·
COc1ccc(CNC(=O)C2=CC(c3cccc(OC)c3)=NS(=O)(=O)N2C)cc1 | · | – | · | · | ·
Cc1ccc(Cc2c(-c3ccc(Cl)cc3)nc3c(Cl)cc(C(F)(F)F)cn23)cc1 | · | – | – | – | ·
O=C1C2ON(c3ccccc3)C(c3ccccc3F)C2C(=O)N1c1ccccc1 (configuration not stated) | – | – | – | – | –
Cc1ccc(S(=O)(=O)N(C)Cc2ccc(C(=O)N/N=C/c3ccc(OC(F)F)cc3OC(F)F)cc2)cc1 | – | – | – | – | –
Cn1nc(-c2ccccc2)cc1NC(=O)[C@@H]1O[C@H](CO)[C@H](O)[C@H](O)[C@H]1O | · | – | – | – | ·
Cc1ccc(C2CC(=O)C(C=NCCN3CCN(C(=S)Nc4ccccc4)CC3)=C(O)C2)cc1 (configuration not stated) | – | – | – | – | –
COC(=O)C(CC(=O)c1ccc(Br)cc1)n1ccnc1 (configuration not stated) | – | · | · | · | 10µM
Clc1ccccc1-c1nnc2sc(-c3cccs3)nn12 | 22µM | – | – | – | –
Cc1ccc2oc(-c3ccccc3)nc2c1 | – | – | – | – | 16µM
O=C1C(NS(=O)(=O)c2ccc(Br)cc2)=C(N2CCCCC2)C(=O)c2ccccc21 | – | – | 16µM | – | –
SMILES | SARS PLpro yeast | Tb PYK inh | AMA1-RON2 inh | RE007 growth inh | LmPK inhibitor
Cc1nnc(SCC(=O)c2c(N)n(C)c(=O)n(C)c2=O)n1Cc1ccccc1 | 22µM | – | – | – | –
CCOC(=O)c1[nH]c(=S)n(-c2ccccc2)c1C(=O)OCC | · | 2.5µM | – | – | ·
COc1ccc(C(=O)O/N=C(\C)c2ccccc2)cc1 | – | 12.6µM | – | – | 6.31µM
CCc1nn2c(-c3ccccc3OC)ccnc2c1-c1ccccc1 | · | – | · | · | ·
CCN(CC)c1ccc2cc(-c3nc4ccccc4[nH]3)c(=O)oc2c1 | – | – | – | – | –
N/C(=N\OC(=O)c1cccc(F)c1)c1ccccc1 | – | – | – | – | 15.8µM
CN(C)S(=O)(=O)c1cccc(NC(=S)NNC(=O)c2cc3ccccc3cc2O)c1 | 4.5µM | – | – | – | ·
CC1=C(CC/C(C)=N/NC(N)=S)C(C)(C)CCC1 | 14µM | – | – | – | –
CC1=C(CC(=O)c2ccc(Cl)cc2)C(=O)c2ccccc2C1=O | – | – | 12µM | – | –
Cc1ncoc1C(=O)Nc1ccc2c(c1)OCCO2 | – | – | – | – | 16µM
O=C(NC(=S)NCCC1=CCCCC1)c1cncc(Br)c1 | 13µM | – | – | – | –
CS(=O)(=O)c1ccc(N)c(SSc2cc(S(C)(=O)=O)ccc2N)c1 | – | 3.5µM | – | – | ·
O=C1CC(N2CCCCCC2)C(=O)N1c1ccc(F)cc1 (configuration not stated) | – | – | – | 10µM | –
O=C1CC(N2CCSCC2)C(=O)N1c1ccc(F)cc1 (configuration not stated) | – | – | – | 25µM | –
O=c1c2c(-c3cccs3)csc2ncn1/N=C/c1ccccn1 | · | – | – | – | ·
Fc1cccc(F)c1/C=C/c1ccc2ccccc2n1 | – | ? | – | ? | 8.91µM
O=C(COC(=O)c1ccc([N+](=O)[O-])s1)NCc1ccccc1 | – | – | – | – | –
Cc1oc2c(c1C(=O)c1ccc(Cl)cc1)C(=O)C(=O)c1ccccc1-2 | – | – | – | – | –
CCOC(=O)CN1C(=O)N[C@@H](c2cccc(C(F)(F)F)c2)[C@H](C(=O)OC)[C@H]1C | · | · | · | · | –[11.5 µM]
COc1ccc2c3c(c(=O)oc2c1)C1O[C@](c2ccsc2)(Cc2cc(C#N)ccc21)O3 | –[6.58 µM] | · | · | · | –[11.5 µM]
COc1cc(C(=O)N(Cc2ccc(N(C)C)cc2)CC2CCCO2)cc(OC)c1OC (configuration not stated) | · | – | · | · | ·
Nc1ncc(S(=O)(=O)NCc2ccc(Cl)cc2)cn1 | · | – | · | · | ·
COC(=O)[C@]12CCCCC=C1N(Cc1cccc3ccccc13)C(=O)[C@H](CC(=O)NCCCN1CCCC1=O)C2 | · | – | – | – | ·
CN(C)c1ccc(C=c2c3cc(O)ccc3n3c2cc(-c2ccccc2)[n+]3C)cc1 | · | – | 14.1µM | – | ·
CN1C(=O)C(=Cc2ccc(Sc3ccccc3)o2)C(=O)N(C)C1=O | – | – | – | – | –
SMILES | SARS PLpro yeast | Tb PYK inh | AMA1-RON2 inh | RE007 growth inh | LmPK inhibitor
NC(=O)c1ccc(C[C@H](C(=O)O)N2C(=O)c3ccc(C(=O)O)cc3C2=O)cc1 | – | · | · | · | ·
COc1ccc(C2CC(=O)N3CN(c4ccccc4F)CSC3=C2C#N)cc1OC (configuration not stated) | – | 3.16µM | – | – | –
CCc1ccccc1N1CSC2=C(C#N)C(c3ccccc3F)CC(=O)N2C1 (configuration not stated) | – | 8.91µM | – | – | –
O=C1C(NS(=O)(=O)c2ccccc2)=C(N2CCN(c3ccc(F)cc3)CC2)C(=O)c2ccccc21 | – | – | 18µM | – | –
COc1ccc(CNC(=S)Nc2ccc(OC)cc2)cc1 | 11µM | – | – | – | –
COc1ccccc1CNC(=O)c1ccc2nc(-c3ccccc3)c(-c3ccccc3)nc2c1 | · | – | · | · | ·
Cn1ccc2c(-c3ccc(C(=O)O)cc3)cc3c(c21)C1CCC3C1 (configuration not stated) | · | – | – | 45µM | ·
Cc1ccc(N2C(=O)CC(Sc3nc4ccccc4o3)C2=O)cc1Cl (configuration not stated) | – | – | – | 10µM | –
Cc1cccc(C)c1N=Nc1c(C)cc(O)cc1C | – | – | ? | 25µM | –
N/N=C(/Cc1nc2ccccc2[nH]1)c1ccc([N+](=O)[O-])cc1 | – | – | – | 12.6µM | –
O=C(OCC(=O)N1CCC(c2ccccc2)=N1)c1ccc([N+](=O)[O-])s1 | – | – | ? | 16µM | ·
